Results filed as inconclusive are left out. The source made the active and inactive calls. How the source made its calls: active means hit-call score of the fitted dose curve at least 0.9, where 1 is the maximum; inconclusive means response in the unintended direction; inactive means score below 0.9.

Chain of Retinoic acid receptor alpha (Homo sapiens) (P10276 whole entry, looked up): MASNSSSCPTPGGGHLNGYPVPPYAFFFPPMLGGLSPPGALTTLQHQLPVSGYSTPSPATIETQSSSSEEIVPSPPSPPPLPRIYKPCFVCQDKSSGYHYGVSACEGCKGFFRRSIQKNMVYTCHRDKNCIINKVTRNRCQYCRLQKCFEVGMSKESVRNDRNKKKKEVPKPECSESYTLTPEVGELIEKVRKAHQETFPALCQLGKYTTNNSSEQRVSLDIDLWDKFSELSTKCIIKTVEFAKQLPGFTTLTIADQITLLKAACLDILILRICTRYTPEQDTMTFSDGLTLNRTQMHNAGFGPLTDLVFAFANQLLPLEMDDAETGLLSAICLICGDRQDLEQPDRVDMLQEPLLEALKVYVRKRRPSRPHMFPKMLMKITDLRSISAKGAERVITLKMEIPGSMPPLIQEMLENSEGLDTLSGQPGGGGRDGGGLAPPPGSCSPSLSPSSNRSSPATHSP
Chain of Estrogen receptor beta (Homo sapiens) (Q92731 whole entry, looked up, the tested form may be a part): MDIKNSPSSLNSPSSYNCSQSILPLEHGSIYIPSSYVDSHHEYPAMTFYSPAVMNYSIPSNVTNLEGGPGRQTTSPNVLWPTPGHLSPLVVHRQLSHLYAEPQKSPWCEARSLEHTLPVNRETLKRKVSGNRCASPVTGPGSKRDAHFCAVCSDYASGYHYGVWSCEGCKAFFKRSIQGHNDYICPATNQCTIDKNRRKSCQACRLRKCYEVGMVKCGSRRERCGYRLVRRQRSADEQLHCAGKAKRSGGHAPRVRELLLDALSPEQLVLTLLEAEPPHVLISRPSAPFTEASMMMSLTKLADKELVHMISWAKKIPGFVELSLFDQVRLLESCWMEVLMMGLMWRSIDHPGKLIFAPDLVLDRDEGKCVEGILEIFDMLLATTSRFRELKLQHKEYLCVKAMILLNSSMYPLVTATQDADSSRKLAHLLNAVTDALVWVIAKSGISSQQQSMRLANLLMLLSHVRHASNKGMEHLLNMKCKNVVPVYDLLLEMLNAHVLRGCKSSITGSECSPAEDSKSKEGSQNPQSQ
Chain of Androgen Receptor/SRC-1 Co-activator, AR (gene 367) (P10275 whole entry, looked up, the tested form may be a part): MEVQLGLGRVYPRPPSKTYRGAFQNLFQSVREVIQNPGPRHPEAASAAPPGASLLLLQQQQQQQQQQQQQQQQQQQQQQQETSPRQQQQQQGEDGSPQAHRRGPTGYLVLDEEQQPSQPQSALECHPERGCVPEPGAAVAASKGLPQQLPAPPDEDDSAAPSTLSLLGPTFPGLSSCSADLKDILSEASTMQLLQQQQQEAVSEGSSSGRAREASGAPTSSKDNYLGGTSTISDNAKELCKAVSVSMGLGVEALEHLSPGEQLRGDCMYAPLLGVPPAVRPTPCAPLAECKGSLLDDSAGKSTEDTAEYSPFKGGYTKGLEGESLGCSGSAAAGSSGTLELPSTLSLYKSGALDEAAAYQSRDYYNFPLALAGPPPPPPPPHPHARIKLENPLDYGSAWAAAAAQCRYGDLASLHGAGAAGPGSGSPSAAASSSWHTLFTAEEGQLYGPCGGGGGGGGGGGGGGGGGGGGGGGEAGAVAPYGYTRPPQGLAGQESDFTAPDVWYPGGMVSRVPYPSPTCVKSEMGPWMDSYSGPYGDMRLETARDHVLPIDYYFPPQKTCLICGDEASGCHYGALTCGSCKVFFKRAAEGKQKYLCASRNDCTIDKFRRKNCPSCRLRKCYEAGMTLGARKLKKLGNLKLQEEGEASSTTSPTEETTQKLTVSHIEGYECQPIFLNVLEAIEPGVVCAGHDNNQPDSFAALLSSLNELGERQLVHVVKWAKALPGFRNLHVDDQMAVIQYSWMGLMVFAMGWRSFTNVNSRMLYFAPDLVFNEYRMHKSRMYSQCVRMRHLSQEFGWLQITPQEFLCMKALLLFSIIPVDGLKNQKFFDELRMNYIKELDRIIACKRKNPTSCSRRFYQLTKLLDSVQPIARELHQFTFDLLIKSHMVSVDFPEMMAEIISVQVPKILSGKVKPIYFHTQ

The first test deals with Estrogen receptor (Homo sapiens) (UniProt P03372). Nature of the test: OT_ER_ERaERa_1440: Odyssey Thera (OT) 24-hour HEK293T Protein-Complementation Assay for Estrogen Receptor-alpha/-alpha Homodimer (AID 2283349).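 Further: hits raise fluorescence above DMSO for agonists and antagonists alike.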 Summed up: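 Readout is the rise in mean fluorescence from reporter fragment complementation when ERα LBD (aa 310-547) units dimerize in HEK293T cells. Measured 24 h after dosing and analysed as increase over DMSO control.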
Chain of Estrogen receptor (Homo sapiens) (P03372 whole entry, looked up, the tested form may be a part): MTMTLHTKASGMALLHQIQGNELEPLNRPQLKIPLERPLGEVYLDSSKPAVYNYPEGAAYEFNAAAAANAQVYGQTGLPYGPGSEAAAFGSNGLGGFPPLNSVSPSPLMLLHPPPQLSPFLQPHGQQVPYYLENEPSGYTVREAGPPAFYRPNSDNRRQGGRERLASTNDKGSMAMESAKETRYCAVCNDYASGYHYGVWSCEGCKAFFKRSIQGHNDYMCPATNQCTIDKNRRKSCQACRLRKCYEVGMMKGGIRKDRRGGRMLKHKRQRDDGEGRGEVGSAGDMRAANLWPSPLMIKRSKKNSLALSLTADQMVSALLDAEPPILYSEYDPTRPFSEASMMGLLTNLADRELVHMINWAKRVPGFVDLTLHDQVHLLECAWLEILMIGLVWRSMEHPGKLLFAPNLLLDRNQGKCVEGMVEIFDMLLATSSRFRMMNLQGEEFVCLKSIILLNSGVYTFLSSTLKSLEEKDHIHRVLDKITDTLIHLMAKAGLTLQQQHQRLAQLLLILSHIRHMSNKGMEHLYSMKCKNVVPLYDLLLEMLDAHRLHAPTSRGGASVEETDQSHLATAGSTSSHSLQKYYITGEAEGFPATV
Consider `CC[C@H](C)[C@H]1O[C@]2(C=C[C@@H]1C)C[C@@H]1C[C@@H](C/C=C(\C)[C@@H](O[C@H]3C[C@H](OC)[C@@H](O[C@H]4C[C@H](OC)[C@@H](NC)[C@H](C)O4)[C@H](C)O3)[C@@H](C)/C=C/C=C3\CO[C@@H]4[C@H](O)C(C)=C[C@@H](C(=O)O1)[C@]34O)O2`, for which the compound was classed as inactive.
With `CCc1cccc(CC)c1N(COC)C(=O)CCl`, the outcome was inactive.
Still for that read-out and setting: then `CCCCOC(=O)[C@@H](C)Oc1ccc(Oc2ccc(C#N)cc2F)cc1`, with “inactive”.
Take `CNC(=O)Oc1cccc2c1OC(C)(C)O2`: the call was inactive.
Turning to `CSc1nc(NC(C)C)nc(NC(C)C)n1`, the result was inactive.
In the case of `Cc1cc(C2CC2)nc(Nc2ccccc2)n1`, the compound was called inactive.
Turning to `CNC(=O)ON=C(SC)C(=O)N(C)C`, the call was inactive.
On the same count and under the same terms, the same measure for `COP(=O)(OC)OC(Br)C(Cl)(Cl)Br` (configuration not stated): “inactive”; for `COP(=O)(OC)SCn1c(=O)oc2cc(Cl)cnc21`: “inactive”; for `Nc1c(Cl)cc([N+](=O)[O-])cc1Cl`: “inactive”.
As for `O=[N+]([O-])c1cc(C(F)(F)F)c(Cl)c([N+](=O)[O-])c1Nc1ncc(C(F)(F)F)cc1Cl`, the compound was called inactive.

A further test shares this target. Nature of the test: OT_ER_ERaERa_0480: Odyssey Thera (OT) 8-hour HEK293T Protein-Complementation Assay for Estrogen Receptor-alpha/-alpha Homodimer (AID 2283351).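 Further: rise in fluorescence from reassembled reporter fragments on ERα LBD homodimer in nucleus or whole cell.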 The essentials: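 HEK293T cells stably expressing the human ERα ligand-binding domain (aa 310-547) as a homodimer PCA were dosed with compound for 8 h. Gain of fluorescence intensity versus DMSO vehicle was read by laser scanning cytometry.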
With `CC[C@H](C)[C@H]1O[C@]2(C=C[C@@H]1C)C[C@@H]1C[C@@H](C/C=C(\C)[C@@H](O[C@H]3C[C@H](OC)[C@@H](O[C@H]4C[C@H](OC)[C@@H](NC)[C@H](C)O4)[C@H](C)O3)[C@@H](C)/C=C/C=C3\CO[C@@H]4[C@H](O)C(C)=C[C@@H](C(=O)O1)[C@]34O)O2`, the compound was called inactive.
`CCCCOC(=O)[C@@H](C)Oc1ccc(Oc2ccc(C#N)cc2F)cc1`: the outcome was inactive.
As for `CNC(=O)Oc1cccc2c1OC(C)(C)O2`, the outcome was inactive.
Regarding `CSc1nc(NC(C)C)nc(NC(C)C)n1`, the outcome was inactive.
For the compound `Cc1cc(C2CC2)nc(Nc2ccccc2)n1`, the result was inactive.
With `CNC(=O)ON=C(SC)C(=O)N(C)C`, the result was inactive.
Regarding `COP(=O)(OC)OC(Br)C(Cl)(Cl)Br` (configuration not stated), the call was inactive.
Consider `Nc1c(Cl)cc([N+](=O)[O-])cc1Cl`, for which the outcome was inactive.

The target of another test is T1, Estrogen receptor (Homo sapiens) + Estrogen receptor beta (Homo sapiens) (UniProt P03372+Q92731). Nature of the test: OT_ER_ERaERb_0480: Odyssey Thera (OT) 8-hour HEK293T Protein-Complementation Assay for Estrogen Receptor-alpha/-beta Heterodimer (AID 2283352). The method, then: (§1) OT_ER_ERaERb_0480 is a cell-based assay that uses HEK293T, a human kidney cell line, with measurements taken at 8 hours after chemical dosing in a 384-well plate.OT_ER_ERaERb_0480 is one of one assay component(s) measured or calculated from the OT_ER_ERaERb_0480 assay. It is designed to make measurements of protein fragment complementation, a form of binding reporter, as detected with fluorescence intensity signals by Protein-fragment Complementation technology.Data from the assay component OT_ER_ERaERb_0480 was analyzed into 1 assay endpoint. This assay endpoint, OT_ER_ERaERb_0480, was analyzed in the positive analysis fitting direction relative to DMSO as the negative control and baseline of activity. Using a type of binding reporter, measures of receptor for gain-of-signal activity can be used to understand the binding at the pathway-level as they relate to the gene ESR1 and ESR2. Furthermore, this assay endpoint can be referred to as a primary readout, because the performed assay has only produced 1 assay endpoint. To generalize the intended target to other relatable targets, this assay endpoint is annotated to the nuclear receptor intended target family, where the subfamily is steroidal.
T1 sequence (P03372 whole entry, looked up, the tested form may be a part): as above
T1 sequence (Q92731 whole entry, looked up, the tested form may be a part): as the sequence (Q92731 whole entry, looked up, the tested form may be a part) above
(§2) Protein-fragment complementation assay, or PCA, is a method for the identification and quantification of protein-protein interactions. In the PCA, the proteins of interest ("bait" and "prey") are each covalently linked to fragments of a third protein (e.g. DHFR, which acts as a "reporter"). Interaction between the bait and the prey proteins brings the fragments of the reporter protein in close proximity to allow them to form a functional reporter protein whose activity can be measured. […] Fluorescent signal in the basal state of the assay is very low and is primarily punctuate and cytoplasmic. Modulation of this assay is quantified as an increase in mean fluorescence intensity in the nucleus (for agonists) or in the nucleus and cytoplasm (antagonists) relative to vehicle controls, and can be quantified on a high content imaging device or a laser scanning cytometer. The latter instrument is favored for this assay because of the rapid mode of data acquisition, the ability to acquire data from the entire cell population in a well (as opposed to a fraction of the well on the high content devices) and the larger dynamic range typically achieved with this instrument. To assess sensitivity of the ER alpha/ER beta LBD assay to ligand, cells were treated with the ER agonist 17- beta-estradiol (E2) in 10-point concentration- response format for 8 hours and monitored response on a laser scanning plate cytometer (Acumen eX3; TTP Lab Tech).
For the compound `CCCCOC(=O)[C@@H](C)Oc1ccc(Oc2ccc(C#N)cc2F)cc1`, the outcome was inactive.
Regarding `CSc1nc(NC(C)C)nc(NC(C)C)n1`, the outcome was inactive.
As to `Cc1cc(C2CC2)nc(Nc2ccccc2)n1`, the outcome was inactive.
For the compound `CNC(=O)ON=C(SC)C(=O)N(C)C`, the result was inactive.
For `Nc1c(Cl)cc([N+](=O)[O-])cc1Cl`, the result was inactive.

The next test has as its target Androgen Receptor/SRC-1 Co-activator, AR (gene 367) (UniProt P10275). Nature of the test: OT_AR_ARSRC1_0480: Odyssey Thera (OT) 8-hour HEK293T Protein-Complementation Assay for Androgen Receptor/SRC-1 Co-activator (AID 2283354).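 Further: hits raise the complementation signal above DMSO so AC50 marks enhancers.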 The essentials: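 HEK293T cells stably expressing AR and SRC-1 fused to split Venus YFP fragments via (Gly4Ser)2 linkers were read 8 h after compound dosing. Complementation was imaged at 488 and 635nm, and nuclear/cytoplasmic fluorescence ratio (488nm) was taken over ≥400 cells; gain-of-signal versus DMSO.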
In general, AC50 refers to the concentration giving half of the maximal activity seen. On to `N#CSCSC#N`, for which the AC50 is 18.2 µM (active).
As for `COc1ccc(C(=CC(=O)N2CCOCC2)c2ccc(Cl)cc2)cc1OC`, the result was inactive.
With `CCc1cccc(CC)c1N(COC)C(=O)CCl`, the compound was called inactive.
Still for that read-out and setting: then `CNC(=O)ON=C(SC)C(=O)N(C)C`, with “inactive”; and `Cc1nn(-c2cc(NS(C)(=O)=O)c(Cl)cc2Cl)c(=O)n1C(F)F`, with “inactive”.
On the same count and under the same terms, then `CCCCOC(=O)c1ccccc1C(=O)O`, with “inactive”.
For the compound `C=C(C)[C@H]1Cc2c(ccc3c2O[C@@H]2COc4cc(OC)c(OC)cc4[C@@H]2C3=O)O1`, the AC50 is 0.973 µM (active).
As for `COP(=O)(OC)OC(Br)C(Cl)(Cl)Br` (configuration not stated), the compound was classed as inactive.
Same read-out and setting: then `CC(COc1ccc(Oc2ccccc2)cc1)Oc1ccccn1` (configuration not stated), with “inactive”.
On to `CC(C)=CC1C(C(=O)OCN2C(=O)C3=C(CCCC3)C2=O)C1(C)C` (configuration not stated), for which the AC50 is 77.5 µM (active).
As for `CCOC(=O)COc1cc(-c2nn(C)c(OC(F)F)c2Cl)c(F)cc1Cl`, the compound was classed as inactive.
With `CCOP(=O)(NC(C)C)Oc1ccc(SC)c(C)c1` (configuration not stated), the compound was called inactive.
In the case of `CCCOc1nn(C(=O)NS(=O)(=O)c2ccccc2C(=O)OC)c(=O)n1C`, the compound was classed as inactive.
On the same count and under the same terms, the same measure for `CCC(=O)Nc1ccc(Cl)c(Cl)c1`: “inactive”; for `COP(=O)(OC)SCn1c(=O)oc2cc(Cl)cnc21`: “inactive”.
On to `Nc1c(Cl)cc([N+](=O)[O-])cc1Cl`, for which the result was inactive.
Regarding `O=c1ccc(=O)[nH][nH]1`, the outcome was inactive.

The target of a further test is T1, Estrogen receptor (Homo sapiens) + Estrogen receptor beta (Homo sapiens). Nature of the test: OT_ER_ERaERb_1440: Odyssey Thera (OT) 24-hour HEK293T Protein-Complementation Assay for Estrogen Receptor-alpha/-beta Homodimer (AID 2283356).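 Further: heteromer of ER alpha and ER beta binding domains; hits raise reporter fluorescence and both agonists and antagonists give an increase.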 How it is done:
as §1, with “OT_ER_ERaERb_1440 is” for “OT_ER_ERaERb_0480 is”, “at 24” for “at 8”, “384-well plate.OT_ER_ERaERb_1440” for “384-well plate.OT_ER_ERaERb_0480”, “the OT_ER_ERaERb_1440” for “the OT_ER_ERaERb_0480”, “component OT_ER_ERaERb_1440” for “component OT_ER_ERaERb_0480”, “endpoint, OT_ER_ERaERb_1440,” for “endpoint, OT_ER_ERaERb_0480,”
as §2, with “measured. The OT ER alpha / ER beta assay is a heterodimer PCA of the ligand binding domain (LBD) of ER alpha (amino acids 310-547) and human ER beta (amino acids 263-489) stably expressed in HEK293T cells.” for “measured.”, “24” for “8”
As to `CCc1cccc(CC)c1N(COC)C(=O)CCl`, the result was inactive.
With `CCCCOC(=O)[C@@H](C)Oc1ccc(Oc2ccc(C#N)cc2F)cc1`, the result was inactive.
As to `CSc1nc(NC(C)C)nc(NC(C)C)n1`, the outcome was inactive.
Turning to `Cc1cc(C2CC2)nc(Nc2ccccc2)n1`, the AC50 was 40 µM (active).
As for `CNC(=O)ON=C(SC)C(=O)N(C)C`, the result was inactive.
Regarding `COP(=O)(OC)OC(Br)C(Cl)(Cl)Br` (configuration not stated), the result was inactive.
Take `Nc1c(Cl)cc([N+](=O)[O-])cc1Cl`: the outcome was inactive.

Another test addresses Estrogen receptor beta (Homo sapiens) (UniProt Q92731). Nature of the test: OT_ER_ERbERb_0480: Odyssey Thera (OT) 8-hour HEK293T Protein-Complementation Assay for Estrogen Receptor-beta/-beta Homodimer (AID 2283357).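 Further: active means signal gain over DMSO baseline.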 Summed up: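 Readout: increase in mean fluorescence intensity (nucleus for agonists; nucleus plus cytoplasm for antagonists) relative to DMSO, from a reporter-fragment complementation of human ER-beta LBD homodimer in HEK293T cells dosed 8 hours.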
As to `CCC(=NOC/C=C/Cl)C1=C(O)CC(C2CCOCC2)CC1=O` (configuration not stated), the compound was classed as inactive.
`CCCCOC(=O)[C@@H](C)Oc1ccc(Oc2ccc(C#N)cc2F)cc1`: the result was inactive.
As for `CC1=NNC(=O)N(/N=C/c2cccnc2)C1`, the call was inactive.
With `CC(=NC#N)N(C)Cc1ccc(Cl)nc1`, the call was inactive.

The target of another test is Retinoic acid receptor alpha (Homo sapiens) (UniProt P10276). Nature of the test: NVS_NR_hRAR_Antagonist: NovaScreen (NVS) Nuclear Receptor Binding Assay for human Retinoic Acid Alpha Receptor Antagonism (RAR) (AID 2283358). The essentials:
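Cell-free TR-FRET binding assay on extracted receptor protein, run in antagonist mode; signal read 2 hours after chemical dosing. Loss of signal was fitted relative to DMSO baseline. Screened at 25 uM in duplicate, actives followed up in concentration series.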
With `N#CSCSC#N`, the result was inactive.
Turning to `COc1ccc(C(=CC(=O)N2CCOCC2)c2ccc(Cl)cc2)cc1OC`, the outcome was inactive.
Regarding `COP(=O)(OC)C(O)C(Cl)(Cl)Cl` (configuration not stated), the call was inactive.
Same read-out and setting: the same measure for `Cc1cc(C2CC2)nc(Nc2ccccc2)n1`: “inactive”; for `CNC(=O)ON=C(SC)C(=O)N(C)C`: “inactive”; for `CCCCOC(=O)c1ccccc1C(=O)O`: “inactive”.
Same read-out and setting: the same measure for `CC1=NNC(=O)N(/N=C/c2cccnc2)C1`: “inactive”; for `CCOP(=O)(NC(C)C)Oc1ccc(SC)c(C)c1` (configuration not stated): “inactive”.
As to `COc1cccc(C(=O)NN(C(=O)c2cc(C)cc(C)c2)C(C)(C)C)c1C`, the outcome was inactive.
For `Nc1c(Cl)cc([N+](=O)[O-])cc1Cl`, the outcome was inactive.

The values are drawn from PubChem BioAssay (EPA / NIEHS).
